# Read-outs that look alike come from different tables or passages of the source.
# How the values were obtained:
# Set-up in all cases: species or system human, MV4-11 + K-562 + COLO205 + SK-N-BE2 + OVCAR-8
# NLK = conditions: read-out: apparent Kd, n = 1
# STK4 = conditions: read-out: apparent Kd; compound concentrations: 100 nM and 1000 nM (sheet 'Samples'), CATDS: 0.289467796660549; n = 1
# TNIK = conditions: read-out: apparent Kd, n = 1
# MAPKAPK2 = conditions: read-out: apparent Kd, compound concentrations: 100 nM and 1000 nM (sheet 'Samples'), n = 1
# PDGFRB = conditions: read-out: apparent Kd, compound concentrations: 100 nM and 1000 nM (sheet 'Samples'), n = 1
# MAPK14 = conditions: read-out: apparent Kd, compound concentrations: 100 nM and 1000 nM (sheet 'Samples'), n = 1
# NNT = conditions: read-out: apparent Kd; compound concentrations:100 nM and 1000 nM (sheet 'Samples'); n = 1
# MCM5 = conditions: read-out: apparent Kd; compound concentrations:100 nM and 1000 nM (sheet 'Samples'); n = 1
# NQO2 = conditions: read-out: apparent Kd, n = 1
# PBK = conditions: read-out: apparent Kd; compound concentrations:100 nM and 1000 nM (sheet 'Samples'); n = 1
# MERTK = conditions: read-out: apparent Kd; compound concentrations:100 nM and 1000 nM (sheet 'Samples'); n = 1
# MYLK3 = conditions: read-out: apparent Kd; compound concentrations: 100 nM and 1000 nM (sheet 'Samples'), CATDS: 0.35775008511520401; n = 1
# T10 = system: T1, T10; conditions: read-out: apparent Kd; compound concentrations: 100 nM and 1000 nM (sheet 'Samples'), CATDS: 0.30543908388735203; n = 1
# T1 construct: gene NAT10
# TTK = conditions: read-out: apparent Kd; compound concentrations: 100 nM and 1000 nM (sheet 'Samples'), CATDS: 0.34120640497056598; n = 1
# MTOR = conditions: read-out: apparent Kd; compound concentrations: 100 nM and 1000 nM (sheet 'Samples'), CATDS: 7.1154294212896999E-2; n = 1
# PI4KA = conditions: read-out: apparent Kd; compound concentrations: 100 nM and 1000 nM (sheet 'Samples'), CATDS: 9.2469758478665204E-2; n = 1
# PI4KB = conditions: read-out: apparent Kd; compound concentrations: 100 nM and 1000 nM (sheet 'Samples'), CATDS: 6.1584731713773599E-2; n = 1
# PIK3C2A = conditions: read-out: apparent Kd; compound concentrations: 100 nM and 1000 nM (sheet 'Samples'), CATDS: 5.5656712709310899E-2; n = 1
# PIK3C2B = conditions: read-out: apparent Kd; compound concentrations: 100 nM and 1000 nM (sheet 'Samples'), CATDS: 0.103549921719069; n = 1
# PIK3CA = conditions: read-out: apparent Kd; compound concentrations: 100 nM and 1000 nM (sheet 'Samples'), CATDS: 0.27321348763970998; n = 1
# PIK3CB = conditions: read-out: apparent Kd; compound concentrations: 100 nM and 1000 nM (sheet 'Samples'), CATDS: 0.12993654601332599; n = 1
# PIK3CD = conditions: read-out: apparent Kd; compound concentrations: 100 nM and 1000 nM (sheet 'Samples'), CATDS: 0.40484446782600397; n = 1
# PIK3CG = conditions: read-out: apparent Kd, n = 1
# PRKDC = conditions: read-out: apparent Kd; compound concentrations: 100 nM and 1000 nM (sheet 'Samples'), CATDS: 5.8127762202415202E-2; n = 1
# NUAK2 = conditions: read-out: apparent Kd; compound concentrations:100 nM and 1000 nM (sheet 'Samples'); n = 1
# PKM = conditions: read-out: apparent Kd; compound concentrations:100 nM and 1000 nM (sheet 'Samples'); n = 1
# NQO1 = conditions: read-out: apparent Kd; compound concentrations: 100 nM and 1000 nM (sheet 'Samples'), CATDS: 0.21043150555446399; n = 1
# MAPK9 = conditions: read-out: apparent Kd; compound concentrations: 100 nM and 1000 nM (sheet 'Samples'), CATDS: 1; n = 1
# [1] = compound concentrations:100 nM and 1000 nM (sheet 'Samples')
# [2] = compound concentrations: 100 nM and 1000 nM (sheet 'Samples'), CATDS: 1
smiles,measurement,setting,value
O=C(Nc1n[nH]c2cc(-c3cccc(F)c3F)ccc12)C1CC1 [SB-733894],potency estimated from few doses,"NLK; compound concentrations: 100 nM and 1000 nM (sheet 'Samples'), CATDS: 0.29749178894258499",1.86 µM
same,potency estimated from few doses,STK4,1.99 µM
same,potency estimated from few doses,"TNIK; compound concentrations: 100 nM and 1000 nM (sheet 'Samples'), CATDS: 0.457886576185151",0.808 µM
CCS(=O)(=O)c1ccc(OC)c(Nc2nccc(-c3c(-c4cccc(NC(=O)c5c(F)cccc5F)c4)nn4ncccc34)n2)c1 [GSK326180A],potency estimated from few doses,MAPKAPK2; CATDS: 1,1.39 µM
COc1ccc(NC(=O)Nc2ccc(C)c(-c3ccc(C(=O)Nc4ccncc4)cc3)c2)cc1 [GSK1398475A],potency estimated from few doses,PDGFRB; CATDS: 1,1.68 µM
OCCCNc1nccc(-c2c(-c3cccc(C(F)(F)F)c3)nn3cc(C(F)(F)F)ccc23)n1 [GW630813X],potency estimated from few doses,MAPK14; CATDS: 0.49980022483794101,1.06 µM
same,potency estimated from few doses,MAPKAPK2; CATDS: 0.50019993493019099,1.06 µM
Fc1cccc(COc2ccc(Nc3ncnc4sc(-c5cccs5)cc34)cc2Cl)c1 [GW684626B],potency estimated from few doses,NNT,1.21 µM
O=c1[nH]c2cc(Nc3ccc(F)cc3F)ccc2n1CC1CCCCC1 [BI00601000],potency estimated from few doses,MAPK14; CATDS: 0.69333991182184596,0.0276 µM
same,potency estimated from few doses,MAPKAPK2; CATDS: 0.39097535171865,0.0972 µM
COc1cccc(-c2ccc3c(NC(=O)C4CC4)n[nH]c3n2)c1 [SB-710903],potency estimated from few doses,MCM5,2.02 µM
same,potency estimated from few doses,NLK; [1],1.9 µM
same,potency estimated from few doses,TNIK; [1],1.64 µM
COc1cc(Nc2nccc(N3CCC(NC(=O)c4cc5ccccc5s4)C3)n2)cc(OC)c1OC (stereo not shown) [GSK1379760A],potency estimated from few doses,NQO2; [2],1.03 µM
Cn1ncc2cc(-c3cnc(N)c(Cl)c3N3CCC4(CCNC4=O)CC3)ccc21 [CCT251921],potency estimated from few doses,PBK,1.57 µM
CS(=O)(=O)CCNCc1nc(-c2ccc3ncnc(Nc4ccc(F)c(Cl)c4)c3c2)cs1.Cl [GW461104A],potency estimated from few doses,MERTK,1.19 µM
same,potency estimated from few doses,NNT,1.74 µM
COc1ccc(-c2oc3ncnc(N)c3c2-c2ccc(NC(=O)Nc3cc(C(F)(F)F)ccc3F)cc2)cc1.Cl [GW768505A],potency estimated from few doses,MYLK3,1.43 µM
same,potency estimated from few doses,T10,1.97 µM
same,potency estimated from few doses,TTK,1.57 µM
CS(=O)(=O)CCNCc1nc(-c2ccc3ncnc(Nc4ccc(OCc5ccccc5)c(Cl)c4)c3c2)cs1.CS(=O)(=O)CCNCc1nc(-c2ccc3ncnc(Nc4ccc(OCc5ccccc5)c(Cl)c4)c3c2)cs1.Cl.Cl [GW582764A],potency estimated from few doses,NNT,2.02 µM
same,potency estimated from few doses,NQO2; [1],1.88 µM
COc1ccc(-c2cc3c(C)nc(N)nc3n([C@H]3CC[C@H](O)CC3)c2=O)cn1 [PFE-PKIS_40],potency estimated from few doses,MTOR,0.382 µM
same,potency estimated from few doses,PDGFRB; CATDS: 5.6462124359458001E-2,1.55 µM
same,potency estimated from few doses,PI4KA,0.0965 µM
same,potency estimated from few doses,PI4KB,0.875 µM
same,potency estimated from few doses,PIK3C2A,1.72 µM
same,potency estimated from few doses,PIK3C2B,0.0557 µM
same,potency estimated from few doses,PIK3CA,0.00169 µM
same,potency estimated from few doses,PIK3CB,0.0197 µM
same,potency estimated from few doses,PIK3CD,0.000817 µM
same,potency estimated from few doses,"PIK3CG; compound concentrations: 100 nM and 1000 nM (sheet 'Samples'), CATDS: 0.28339263062776299",0.00157 µM
same,potency estimated from few doses,PRKDC,1.26 µM
COc1ccc(NC(=O)c2ccc(-c3cc(-c4nnc(C)o4)ccc3C)cc2)cc1 [GW595885X],potency estimated from few doses,NUAK2,1.23 µM
same,potency estimated from few doses,PIK3CG; [1],1.41 µM
O=C(Nc1n[nH]c2cc(-c3cccc(F)c3)ccc12)C1CC1 [SB-735464],potency estimated from few doses,NLK; [1],1.81 µM
same,potency estimated from few doses,PKM,2.13 µM
C[C@@H](CS(C)(=O)=O)Nc1ncc2cc(Oc3ccc(F)cc3F)c(=O)n(C)c2n1 [RO5044198-000],potency estimated from few doses,MAPK14; CATDS: 0.48313667011563999,0.0884 µM
same,potency estimated from few doses,MAPKAPK2; CATDS: 0.45912582310815703,0.0974 µM
same,potency estimated from few doses,NQO1,1.41 µM
COC(=O)c1c(-c2ccccc2)c2cc(Br)ccc2c(=O)n1Cc1ccc(S(C)(=O)=O)cc1 [TPKI-100],potency estimated from few doses,MAPK9,1.46 µM
Cl.Cn1c(=O)c(Oc2ccc(F)cc2)cc2cnc(NC3CCOCC3)nc21 [RO3304882-001],potency estimated from few doses,MAPK14; CATDS: 1,1.03 µM
Cn1cnc2c(N)ncnc21 [SKF-97623],potency estimated from few doses,NQO2; [2],1.3 µM
